# Most compounds without a hit are left out; they make up all but 1.6% or so of the library.
# Dyrk1A ADPGlo: inhibitors of rat Dyrk1A kinase; ADP-Glo luminescence, NFATc1 peptide; inhibition, % at 12.5 µM; hit rate 0.43% among 310,000; AID 504441; in the data active = inhibition above about 50%;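 note: plate controls were vehicle with enzyme for no effect and no enzyme for full effect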
# dFosB activator: enhances mouse delta FosB homodimer DNA binding; purified delta FosB, TAMRA-CDK5 oligo fluorescence polarization; percent of positive-control signal above neutral wells; activation, % at 25 µM; hit rate 0.99% among 340,000; AID 493131;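 active = mean activation above about 17%, with every replicate also reaching it, limit read from the data, passing the limit was not always enough; inconclusive = only one of the two conditions met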
# A1 inh: inhibitors of the anti-apoptotic protein A1, read as caspase activation. caspase activation, % (test concentration not listed). hit rate 0.066% among 330,000. MEF A1-2A-BIM cells, Caspase-Glo 3/7 luminescence, 3 h; percent of clofoctol response, vehicle zero. AID 2462;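 active = over half of replicate activation scores above 10%, or exactly half above 10 with the replicate mean above 10; inconclusive = replicate mean below 10 yet half the replicates above 10; inactive = over half of replicates below 10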
# Beta2AR agonist: agonists of human beta-2 adrenergic receptor inducing internalization; P07550; Am2.2-beta2AR cells, FAP receptor internalization, flow cytometry; response, % (test concentration not listed); hit rate 0.43% among 340,000; AID 504454;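 active = response above a set limit, near 3 SD of response in nonfluorescent compounds, cut at about 42% in these data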
# Target sequence (P07550 whole entry, looked up): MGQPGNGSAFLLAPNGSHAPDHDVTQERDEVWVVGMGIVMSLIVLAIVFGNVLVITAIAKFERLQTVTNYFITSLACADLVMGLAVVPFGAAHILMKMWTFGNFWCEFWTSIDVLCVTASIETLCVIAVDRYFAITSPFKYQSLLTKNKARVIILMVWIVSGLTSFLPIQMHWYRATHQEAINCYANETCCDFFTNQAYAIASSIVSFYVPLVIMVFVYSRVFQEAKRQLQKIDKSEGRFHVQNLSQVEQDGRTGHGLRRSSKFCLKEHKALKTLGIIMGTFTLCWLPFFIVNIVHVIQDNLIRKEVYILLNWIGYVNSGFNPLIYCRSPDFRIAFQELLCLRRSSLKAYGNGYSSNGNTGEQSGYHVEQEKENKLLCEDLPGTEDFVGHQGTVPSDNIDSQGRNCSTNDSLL
# * marks the source's active call; other numbers are inactive results; u = inconclusive; x = no result given.
SMILES,Dyrk1A ADPGlo,dFosB activator,A1 inh,Beta2AR agonist
Cn1c(N)c(C(=O)COC(=O)[C@@H]2CCCN2S(=O)(=O)c2ccc(Cl)cc2)c(=O)n(C)c1=O,-1.6,-4.6,-0.5,2.2
COc1ccc(-c2ccc3c(c2)C2CC3CCN2Cc2ccc(OC(F)(F)F)cc2)cc1 (stereo not drawn),1.0,7.5,x,-0.9
Cc1cccc(C(=O)OC(C)C(=O)N2CCc3ccccc3C2)c1C (stereo not drawn),-3.4,-4.2,-0.6,1.8
COc1ccc(C2SCC(=O)N2CCc2ccc(OC)c(OC)c2)cc1 (stereo not drawn),-1.5,-4.5,-0.2,-5.9
Cc1cc(=O)[nH]c(SCC(=O)c2ccccc2)c1C#N,10.2,0.7,-8.5,6.7
CN(Cc1cnn(Cc2ccccc2)c1)C(=O)c1cccc(S(=O)(=O)N2CCOCC2)c1,x,5.4,0.5,-7.6
O=C1C(O)=C(O)C(=O)c2ccccc21,38.4,-1.3,1.1,97.5*
COC(=O)c1ccc(NC(=O)c2ccc(NC(=O)c3ccco3)cc2)cc1,-1.8,122.1*,0.4,2.8
C[C@@H](CN1CCC[C@H]1CN1C(N)=NC[C@@H]1Cc1ccccc1)N1C[C@@H](Cc2ccccc2)N(CCc2ccc(Cl)c(Cl)c2)C1=N,9.2,5.7,0.3,7.5
Cc1csc(NC(=O)CN2C(=O)COc3ccc(Cl)cc32)n1,4.6,28.9*,-0.2,1.1
COc1ccc2nc(C)cc(N/N=C/c3ccccc3)c2c1,3.8,-55.4,-1.3,47.4*
O=C(c1cccs1)N1CCN(C23CC4CC(CC(C4)C2)C3)CC1,7.6,-12.0,1.1,-2.3
Nc1cc(C(=O)O)c(N)c2c1C(=O)c1ccccc1C2=O,7.5,-11.1,-5.3,6.0
Cc1ccc(NC(=O)CCC(=O)NNC(=O)COc2ccc([N+](=O)[O-])cc2)cc1C,0.0,12.6,-0.3,5.0
O=C(N/N=C/c1ccc(OC(=O)c2cccc(Br)c2)cc1)c1cccnc1,1.2,26.8*,-0.3,0.2
COc1ccc(C(=O)NC(C)c2cnn(-c3ccccn3)c2C)o1 (stereo not drawn),2.6,-2.6,-0.8,-3.2
Cc1ccc(/C=C\c2nccc3c2[nH]c2ccccc23)cc1,x,42.4*,1.6,13.1
CN(C)CCCN(C(=O)c1ccc2c(c1)CCCC2)c1nc2ccc(Cl)cc2s1,-0.8,6.2,0.0,27.4
Cc1c2cc[n+](CCN3CCCCC3)cc2c(C)c2c1[nH]c1ccc(O)cc12,26.7,89.4*,x,-5.4
O=C1CCN(Cc2ccccc2)N1,-3.5,-4.3,0.0,2.4
C=CCc1cccc(/C=N/NC(=O)c2ccc3nc[nH]c3c2)c1O,-6.1,19.4*,0.2,12.0
CCOc1ccccc1NC(=O)CCn1ccnc1,-4.7,2.0,-0.1,2.0
O=C1OC(c2ccccc2)=C/C1=C/N1CCOCC1,-1.0,3.3,0.3,-3.8
Cc1nc(NC(=O)c2cccc(-c3cc4ccccc4oc3=O)c2)ccc1Br,-2.8,168.1*,0.0,41.5
O=C(Oc1cccc([N+](=O)[O-])c1)C1CCN(C(=O)c2ccc(F)cc2)CC1,-3.1,-3.1,-0.6,4.6
SMILES,Dyrk1A ADPGlo,dFosB activator,A1 inh,Beta2AR agonist
C=CCNc1nc(Nc2ccc([N+](=O)[O-])cc2)nc(OC)n1,-12.2,8.5,1.4,-5.3
Nc1cc(=O)[nH]c(SCC(=O)Nc2cc(S(=O)(=O)N3CCOCC3)ccc2Cl)n1,-7.0,-6.1,0.0,-0.2
CCN1C(=O)[C@H]2[C@@H](c3ccc(-c4cccc(Cl)c4)cc3)N[C@@](Cc3ccccc3)(C(=O)OC)[C@H]2C1=O,6.9,-4.5,-0.1,5.6
CCOC(=O)/C=C/C(=O)OCC(=O)Nc1cccc(Br)c1,x,-11.9,1.1,42.7*
CC(=O)Nc1ccc(NC(=O)C(C)OC(=O)c2ccc(S(=O)(=O)N3CCCCC3)cc2)cc1 (stereo not drawn),-0.7,58.2*,1.1,3.4
Nc1nc(NCCCN2CCOCC2)nc(Nc2cccc(Cl)c2)c1[N+](=O)[O-],-0.1,63.3*,-0.6,15.1
CC(C)(C)C1=CC(=O)C(=O)C(C(C)(C)C)=C1,-2.0,-4.0,30.9*,110.0*
O=C(CCCc1c[nH]c2ccccc12)NCc1ccccc1F,-2.5,0.1,0.1,-2.0
CCc1nnc2n1N=C(c1ccc(OC)cc1)CS2,6.1,-7.9,0.5,-3.9
Cc1nc2c(sc(=S)n2Cc2ccco2)c(=O)n1CC(=O)Nc1ccccc1Cl,4.3,56.4*,0.8,-8.6
CCOc1cccc2sc(N(CCCN(C)C)C(=O)c3ccc(S(=O)(=O)N(CC)Cc4ccccc4)cc3)nc12,-8.7,4.5,-0.8,24.7
Cc1cc2oc(=O)cc(CN(C)Cc3ccccc3Cl)c2cc1C,4.1,-6.8,-1.0,5.8
CCOC(=O)c1c(C)oc2c1c(CN1CCN(C(=O)OCC)CC1)c(O)c1ccccc12,x,-8.6,20.4*,7.8
Cn1c(N=Nc2ccc(N3CCOCC3)cc2)[n+](C)c2ccccc21,1.9,40.3*,x,-11.8
Cc1cc(C(=O)c2ccccc2)c(NC(=O)CN2CCOCC2)s1,0.2,-0.4,0.6,-10.7
Nc1nc(Nc2cccc(Cl)c2)nc(NCc2ccco2)c1[N+](=O)[O-],7.0,58.4*,-1.3,-5.8
O=C(Cn1cnc2sc3c(c2c1=O)CCCC3)NCC(=O)Nc1c(F)cc(F)cc1Br,-2.7,69.0*,0.9,-13.0
CCOc1cc(/C=C2\COc3ccccc3C2=O)cc(Br)c1OCC(=O)N(C)C,2.1,-17.4,1.8,55.0*
N#C/C(=C\c1ccc(O)cc1)C(=O)NCc1cccc(Cl)c1,51.0*,3.9,-0.2,5.8
CC(C)Cn1c(O)c(/C=C2\C=NN=C2c2ccccc2)sc1=S,-3.3,-3.9,17.5*,33.5
NC1=NC(=O)/C(=C/c2cccc(-c3ccc(S(N)(=O)=O)cc3)c2)S1,10.1,59.8*,0.8,1.1
CCN(C[C@H]1N[C@@](Cc2ccccc2)(C(=O)OC)[C@H]2C(=O)N(C)C(=O)[C@@H]12)C(=O)Nc1ccc(C(F)(F)F)cc1,-0.4,-17.3,0.2,-0.3
OC(CNc1ccnc2cc(Cl)ccc12)CNC1CCCCC1 (stereo not drawn),6.4,25.5*,x,19.7
O=C(Nc1ccc(Cl)cc1Cl)c1ccc2c(c1)OCCO2,-5.1,-18.0,-7.3,-1.9
O=C(Nc1ccc(N2CCCC2)cc1)c1ccccc1F,1.2,25.8*,-0.8,6.8
SMILES,Dyrk1A ADPGlo,dFosB activator,A1 inh,Beta2AR agonist
CCOc1ccc(-c2c(C(=O)N/N=C/c3ccc(C)cc3)nnn2-c2nonc2N)cc1,-0.7,33.5*,0.6,-3.7
O=C(CSc1nnc(NC(=O)c2ccco2)s1)Nc1ccc2c(c1)OCCO2,x,65.7*,-1.5,-8.0
CCCCn1c(N)c(N(CC(C)C)C(=O)c2cccc(S(=O)(=O)N3CCCCC3)c2)c(=O)[nH]c1=O,3.4,6.3,0.2,-4.9
CC1(C)Nc2ccccc2C(=O)N1c1ccccc1,-2.2,-1.1,-0.3,0.0
Cn1ccnc1SCC(=O)Nc1ccc(Br)cc1C(F)(F)F,-2.5,-2.4,-0.5,-7.8
O=C(c1cc(S(=O)(=O)N2CCOCC2)ccc1Cl)N1CCCCC1CO (stereo not drawn),0.4,-0.8,-0.2,-2.5
CC(C)(C)C(=O)CSc1nc2ncc(Br)cc2[nH]1,6.9,-2.7,-0.3,-0.5
Cc1cccc(NC(=O)c2nc[nH]c2C(=O)NC2CCN(C(=O)OC(C)(C)C)CC2)c1,-11.8,-10.3,-0.8,0.9
COc1cc(C(=O)NNC(=O)COc2cccc(F)c2)ccc1OCC(=O)N1CCOCC1,4.2,-3.2,0.0,1.5
